Assay outcomes from PubChem.
Nrf2 ARE act = qHTS of Nrf2 Activators | AREc32 ARE-luciferase reporter (MCF7-derived line), luminescence, 24 h | Potency, µM (top dose mostly 46.1 µM), for the others: at the highest dose activation, most hits filed as activators | 410,000 tested, 0.31% active | AID 624171, 2012; note: potency is the fitted concentration of half-maximal effect; % of control where 0% means no effect; nearly all actives have a fitted effect of over 65% in size
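Each well held 1000 AREc32 cells, which were incubated with compound for 24 hr at 37 deg C after overnight attachment, and ARE reporter activity was quantified by firefly luciferase luminescence.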
miR-21 reporter = qHTS Assay for Modulators of miRNAs and/orActivators of miR-21. Potency, µM (highest dose often 38.3 µM), without a hit: at the top dose activity change, positive = activation, usual class: activators. 340,000 tested, under 10 active. HeLa miR-21 FLuc reporter, luciferase, 48 h;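 note: % of control where 0% means no effect; miR-21 action dims this reporter so a rising signal means less miR-21 action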
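Compounds were titrated across several concentrations (up to approximately 40 uM) and incubated 48 hours with HeLa miR-21-FLuc reporter cells (miR-21 target sequence downstream of FLuc, endogenous miR-21). Readout was firefly luciferase luminescence after lytic detection reagent.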
A549 tox = Nrf2 qHTS screen for inhibitors: counterscreen for cytotoxicity | A549 ARE-Fluc cells, CellTiter-Fluor viability, 18-24 h | Potency, µM (titrated, usually from 46 µM), without a hit: top-dose activity change, negative = cytotoxicity, most hits filed as inhibitors | 390,000 tested, 0.16% active; note: potency is the fitted concentration of half-maximal effect; % is set by controls: 0 for no effect and ±100 for the full control effect
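A549 ARE-Fluc cells in 5% FBS OPTI-MEM, 5000 cells/well, rested 2 h then exposed to compounds in concentration-response for 18-24 h at 37 °C. Viability by CellTiter-Fluor fluorescence (Ex 405/Em 525) after 30 min; luciferase luminescence (BugLite, 15 min, RT) read afterwards.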
Nrf2 inh = Nrf2 qHTS screen for inhibitors. A549 ARE-Fluc reporter, luciferase luminescence, 18-24 h. Potency, µM (top dose mostly 46 µM), for the others: at the highest dose activity change, negative = inhibition, hits mostly inhibitors. 360,000 tested, 2.1% active. AID 504444, 2011; note: potency is the fitted concentration of half-maximal effect; % is set by controls: 0 for no effect and ±100 for the full control effect; nearly all actives have a fitted effect of over 60% in size
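Two sequential reads on A549 ARE_Fluc cells exposed to compound for 18-24 h: a CellTiter-Fluor fluorescence read for viability, then a luciferase luminescence read for Nrf2/ARE activity.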
Glioma ERSR ind = qHTS for Inducers of the Endoplasmic Reticulum Stress Response (ERSR) in Human Glioma: qHTS; AID 602332, 2012; U87-MG GRP78 promoter luciferase reporter, 16 h; Potency, µM, for the others: at the highest dose activation, hits mostly activators; 420,000 tested, 0.02% active; note: potency is the fitted concentration of half-maximal effect; series mostly up to about 76 µM; % of control where 0% means no effect; nearly all actives have a fitted effect of over 35% in size
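Stably transfected U87-MG human glioma cells carrying a GRP78-based luminescent sensor were seeded at 1000 cells/well, pin-dosed with compounds and incubated 16 h. Luciferase reagent was then added, and end-point luminescence was read after 10 min at room temperature.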
Mito fusion yeast = qHTS Assay for Small Molecule Inhibitors of Mitochondrial Division or Activators of Mitochondrial Fusion. 320,000 tested, 0.23% active. S. cerevisiae fusion-defective mutant growth rescue, CellTiterGlo 48 h. Potency, µM (top dose mostly 46.1 µM), for inactives: at the top dose growth rescue (activation), most hits filed as activators; note: potency is the fitted concentration of half-maximal effect; % of control where 0% means no effect; nearly all actives have a fitted effect of over 45% in size
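Read-out: ATP-based luminescence (CellTiterGlo, 10 min ambient) reporting growth of fusion-defective ts yeast after 48 hours at 37C on glycerol/ethanol YPEG medium in the presence of compound.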
The depositor's hits bear a star; ? = inconclusive; . = not tested or not shown; ! = repeats disagree. Rows were chosen to be rich in hits. Some 2.3% of all compounds tested hit in one or more screens of this group. Calls come from the whole dose curve; as a rule, active = well fitted curve in the direction sought with a large enough effect; inconclusive = small, poorly fitted or top-dose-only effect, or another doubt; inactive = no such curve, though single readings can be large; an effect the other way counts as inactive or inconclusive.

SMILES | Nrf2 ARE act | miR-21 reporter | A549 tox | Nrf2 inh | Glioma ERSR ind | Mito fusion yeast
CC(C)(C)NC(=O)c1ccc2c(c1)C1C3CCC(C3)C1C(c1ccccc1)N2 (stereo not drawn) | 0% | -8% | 12% | -3% | -2% | ?
COc1ccc(N2CCN(C(=O)C3CCN(S(=O)(=O)c4cccs4)CC3)CC2)cc1 | 0% | 3% | 0% | ? | -1% | 7%
CCCCCCC[N+](CC)(CC)CCCCc1ccc(Cl)cc1 | -1% | . | -7% | 16µM* | -3% | -29%
NC1=NC(=O)C(c2ccccc2)C(=O)N1 (stereo not drawn) | -1% | . | -1% | 0% | -3% | .
Cn1c2c(c(=O)n(C)c1=O)C(c1ccccc1[N+](=O)[O-])CC(=O)N2 (stereo not drawn) | -1% | -2% | 1% | -17% | 0% | .
Cc1ccccc1NC(=O)c1c(NC(=O)C(F)(F)F)sc2c1CCCCC2 | -2% | ? | ? | 2.3µM* | -1% | .
S=C(NCc1ccc(Cl)cc1)Nc1ccncc1 | 0% | 17% | -5% | 13µM* | -3% | -3%
O=c1[nH]c2ccccc2c2nc3ccccn3c12 | 22% | -28% | -6% | -29% | 4% | 4%
Nc1nc2ccc(OC(F)(F)F)cc2s1 | 5% | -29% | -1% | -11% | -8% | 3.3µM*!
CCn1c(C)nc([N+](=O)[O-])c1Sc1ccc(F)cc1 | ? | 19% | -9% | ? | 1% | 5%
N#C/C(=C\c1ccccn1)c1nc2ccccc2s1 | 18µM* | -20% | -1% | ? | 2% | 20%
CCc1ccc2c(-c3cccc(Cl)c3)nc(=O)n(CC)c2n1 | . | . | . | . | ? | 12µM*
Clc1cccc(CON/C=N/c2ncnc3sccc23)c1 | -1% | 14% | -4% | 16µM* | -3% | -24%
COc1ccc(NC(=O)c2cccc(N3C(=O)C4C5C=CC(C6CC56)C4C3=O)c2)cc1 (stereo not drawn) | 0% | 29% | -12% | 21µM* | -4% | -8%
Cn1c(=O)c(Sc2ccccc2)c(O)c2ccccc21 | 0% | 4% | -7% | -6% | -2% | -8%
C=CCC[C@H](Cc1ccc(F)cc1)C(=O)OC[C@@H](NC(=O)[C@@H](CC=C)CC(=O)N(CCO)Cc1ccccc1)C(C)(C)C | -5% | . | 6.5µM* | 3.3µM* | -4% | .
COC(=O)c1c(NC(=O)c2c(OC)cccc2OC)sc2c1CCCC2 | 3% | 2% | 0% | -21% | 1% | .
CCc1c(C)sc2c1CCN(C(=O)Nc1cc(C)cc(C)c1)C2c1ccccc1 (stereo not drawn) | -1% | 8% | -6% | . | -3% | .
COc1cccc(C(=O)n2cnnc2N)c1OC | -1% | -1% | 0% | 9% | -7% | -1%
CN(C)C1(CNC(=O)C2CCC(=O)N(Cc3ccc(Cl)cc3)C2)CCCCC1 (stereo not drawn) | -1% | 0% | 1% | -8% | -3% | -7%
O=C1OCc2cc(NC(=O)C34CC5CC(CC(C5)C3)C4)ccc21 | 5% | -29% | 6% | 7% | 9% | 8%
O=S(=O)(NCc1ccncc1)c1ccc(S(=O)(=O)NCC2CCCO2)cc1 (stereo not drawn) | 0% | 7% | -4% | 9.2µM* | -3% | 1%
COc1ccc(-c2n(CC(=O)OC3CC(C)CCC3C(C)C)c3ccccc3[n+]2C)cc1 (stereo not drawn) | -2% | 3% | ? | 21µM* | -14% | -3%
O=C1C(Nc2ccccc2)=CC(c2ccc(O)cc2)N1c1ccccc1 (stereo not drawn) | 1% | -29% | 1% | -1% | 6% | 0%
O=C(CSCc1ccccc1)N1CCN(Cc2ccc3c(c2)OCO3)CC1 | 0% | -18% | 18% | 16% | 0% | 4%
SMILES | Nrf2 ARE act | miR-21 reporter | A549 tox | Nrf2 inh | Glioma ERSR ind | Mito fusion yeast
CCC(NC(=O)c1cc(COc2cncc(Cl)c2)on1)c1ccncc1 (stereo not drawn) | 2% | 8% | 6% | ? | -10% | -2%
CSCC(=O)N1CCCC(CO)(Cc2ccccc2C)C1 (stereo not drawn) | 0% | -3% | 2% | 0% | -8% | 22µM*
CCc1cccc(CC)c1NC(=O)CSc1nc2ccc(N3C(=O)C4C(C3=O)[C@H]3C=C[C@@H]4C3)cc2s1 (stereo partly drawn) | 0% | -1% | -10% | 13µM* | 18% | 12%
C[C@]12c3[nH]c4cc(-c5ccco5)ccc4c3CCN1C(=O)[C@@H](CC(=O)NCC13CC4CC(CC(C4)C1)C3)C[C@@H]2C(=O)N1CCOCC1 | -1% | . | ? | 23µM* | -1% | .
O=C(Nc1nccs1)c1ccc(Br)o1 | 7% | -42% | -3% | ? | 2% | 0%
CCCN(CCC)C(=O)CC(c1ccccc1)c1ccc(C)cc1O (stereo not drawn) | 0% | 11% | -3% | -19% | -3% | ?
COc1ccc(-n2nnnc2C2CCN(S(=O)(=O)c3ccc(NC(C)=O)cc3)CC2)cc1 | -1% | ? | -20% | 9.2µM* | -3% | .
CC1=NNC(=O)/C1=C\c1cn(-c2ccccc2)nc1-c1ccc(Cl)cc1 | ? | -29% | 21µM* | 13µM* | -15% | -16%
Cc1ccc2c(C(=O)CN3CCN(c4ccccc4)CC3)c(C)[nH]c2c1 | 0% | -6% | -4% | . | -4% | 2%
Cc1ccccc1-c1noc(-c2cccs2)n1 | ? | -54% | -2% | ? | 1% | 2%
CC(C)(C)c1cccc(Cn2nnc3ccccc32)c1O | 0% | . | 1% | -1% | -4% | 20µM*
CC(=O)c1cccc(NS(=O)(=O)c2cc3c(cc2C)N(C(C)=O)CCO3)c1 | -1% | ? | ? | 18µM* | 7% | 1%
Cc1ccc(NC(=O)CSc2ncnc3ccccc23)cc1S(=O)(=O)N1CCCCC1 | 12% | 11% | ? | 15µM* | -5% | ?
CNC(=O)CN1C(=O)CSc2ncccc21 | 0% | -1% | -2% | 8% | 1% | -4%
O=C(CNC(=S)NC(=O)c1ccccc1Br)c1ccccc1 | 2.2µM* | -6% | 8% | ? | -1% | 9%
O=C(Nc1cccc(Br)c1)c1ccc(Cl)c(S(=O)(=O)N2CCOCC2)c1 | -1% | ? | ? | 10µM* | 1% | -1%
CC(C)CCn1c(SCC(N)=O)nc2c1c(=O)n(C)c(=O)n2C | -1% | 1% | 11% | 16% | -2% | 2%
COc1ccc(OCC(=O)Nc2cc(-c3nn(C)c(=O)c4ccccc34)ccc2OC)cc1 | 1% | 1% | -14% | 23µM* | -2% | 0%
CC(C)OC(=O)c1cc2c(=O)[nH]c(C(Cl)(Cl)Cl)nc2o1 | 0% | 3% | -10% | ? | -1% | -3%
